# The source made the active and inactive calls.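 Rule for the calls: active = compound that significantly cut labelled fatty acid release from lipid-loaded liver cells compared with solvent alone; inactive = the rest.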
# Assay: Secondary Assay for lipid storage modulators. NEFA Incorporation/Release.
# Details: AML12 cells, [3H]oleic acid NEFA release, at 5 µM, stronger effect = lower value
# From the text: Data Source: University of Maryland BioAssay Type: Secondary Description: NIH Molecular Libraries Probe Production Centers Network [MLPCN] NIH Chemical Genomics Center [NCGC] Assay Submitter (PI): Carole Sztalryd; GRECC/Geriatrics, Veterans Affairs Medical Center, Department of Medicine, School of Medicine, University of Maryland, Baltimore, Maryland, USA. Beller, Mathias; Max-Planck-Institut fur Biophysikalische Chemie, Germany. NCGC Assay Overview: Storing lipids as a reservoir for energy or the anabolism of elementary metabolites is a common feature of probably all cells and is conserved from bacteria to humans. The universal cellular lipid storage organelle is the so-called lipid storage droplet (LD). Although ubiquitous, LDs share a simple structure composed of a hydrophobic core that harbors the storage lipids, which is shielded by a droplet-specific phospholipid monolayer to which proteins are attached. The current model of LD biogenesis involves an incorporation of the lipid core into the membrane leaflets of the endoplasmic reticulum (ER) followed by a subsequent budding-like maturation of a LD, which ultimately pinches off. Once released, LD volume can increase by localized lipogenesis or fusion of existing droplet. Storage lipids are re-mobilized enzymatically by lipase activity. Lipase regulation in the adipocyte is heavily studied and involves multiple components including catecholamine signaling, the LD-associated proteins Perilipin and comparative gene identification (CGI-58) and at least two lipases named hormone sensitive lipase (HSL) and adipocyte triglyceride lipase (ATGL). LD regulation outside of the adipocyte is poorly understood and only few components are known. However, there is an urgent need to learn more about ectopic fat depots as mislocalized storage of lipids, for example in the liver or muscle, is an eminent health problem associated with insulin resistance or the metabolic syndrome. We developed a laser-scanning cytometer assay to enable 1,536-well screening and combined the results of the small molecules screen with an RNAi database based on lipid storage. […]
# Assay Protocol Summary: Measurements of NEFA released from lipid droplets or incorporated into the TG fraction were performed as previously described. […] Lipolysis was determined by measuring radioactivity released into the media in 1 h. […] Lipids were extracted by the Bligh-Dyer method, and 10% of the total lipid was analyzed by thin layer chromatography. AML12 cells treated with or without specific siRNAs were additionally incubated with either vehicle (DMSO), 5 uM of Exo1 (12.5 mg/ml DMSO), or BFA (10 mg/ml DMSO) during the time of radioactivity release into the media (2 h). NEFA incorporation into the TG fraction and NEFA release are calculated as […]/mg protein. […]
smiles,measurement,setting,value
COC(=O)c1ccccc1NC(=O)c1ccc(F)cc1,NEFA release change,,-0.35 nmol/mg (active)
same,NEFA release change,gammaCOP siRNA treatment,-0.3 nmol/mg
same,NEFA release change,measured here: ATGL siRNA treatment,-0.63 nmol/mg
same,NEFA release change,measured here: control siRNA treatment,-0.47 nmol/mg
